Experimental data reported in PubChem BioAssay (EPA / NIEHS).
The source made the active and inactive calls. How the source made its calls: active means hit-call score of the fitted dose curve at least 0.9, where 1 is the maximum; inactive means score below 0.9.

Legend:
[1] = ATG_CMV_CIS: Attagene CIS-FACTORIAL HepG2 Assay for human CMV (Internal Marker) (AID 2282928); details: HepG2 CMV promoter reporter, transcription factor profiling; actives raise or lower the signal;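 further: endpoint acts as a background internal control marker rather than a target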
Procedure, shortened: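 24 h chemical treatment, HepG2 with transient multi-reporter transfection; RNA → oligo(dT) RT → PCR → 6-FAM extension → HpaI digest → CE fluorescence. Bidirectional fit, DMSO negative control.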

[2] = ATG_DR4_LXR_CIS: Attagene CIS-FACTORIAL HepG2 Assay for human Liver X Receptor (LXR), DR4 submotif (AID 2282929); details: HepG2 Attagene DR4 cis-reporter, mRNA transcription; actives raise or lower the signal
Procedure, shortened: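 Measures endogenous transcription factor activity via a DR4-driven reporter transcript in human HepG2 cells. Compounds incubated 24 h; mRNA quantified by RT-PCR and capillary electrophoresis, analysed as gain or loss of signal versus DMSO.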

[3] = target: Aryl hydrocarbon receptor (Homo sapiens) (UniProt P35869); assay: ATG_Ahr_CIS: Attagene CIS-FACTORIAL HepG2 Assay for human Aryl Hydrocarbon Receptor (Ahr) (AID 2282930); details: HepG2 AhR cis-factorial reporter transcription; actives raise or lower the signal
Aryl hydrocarbon receptor (Homo sapiens), sequence (P35869 whole entry, looked up): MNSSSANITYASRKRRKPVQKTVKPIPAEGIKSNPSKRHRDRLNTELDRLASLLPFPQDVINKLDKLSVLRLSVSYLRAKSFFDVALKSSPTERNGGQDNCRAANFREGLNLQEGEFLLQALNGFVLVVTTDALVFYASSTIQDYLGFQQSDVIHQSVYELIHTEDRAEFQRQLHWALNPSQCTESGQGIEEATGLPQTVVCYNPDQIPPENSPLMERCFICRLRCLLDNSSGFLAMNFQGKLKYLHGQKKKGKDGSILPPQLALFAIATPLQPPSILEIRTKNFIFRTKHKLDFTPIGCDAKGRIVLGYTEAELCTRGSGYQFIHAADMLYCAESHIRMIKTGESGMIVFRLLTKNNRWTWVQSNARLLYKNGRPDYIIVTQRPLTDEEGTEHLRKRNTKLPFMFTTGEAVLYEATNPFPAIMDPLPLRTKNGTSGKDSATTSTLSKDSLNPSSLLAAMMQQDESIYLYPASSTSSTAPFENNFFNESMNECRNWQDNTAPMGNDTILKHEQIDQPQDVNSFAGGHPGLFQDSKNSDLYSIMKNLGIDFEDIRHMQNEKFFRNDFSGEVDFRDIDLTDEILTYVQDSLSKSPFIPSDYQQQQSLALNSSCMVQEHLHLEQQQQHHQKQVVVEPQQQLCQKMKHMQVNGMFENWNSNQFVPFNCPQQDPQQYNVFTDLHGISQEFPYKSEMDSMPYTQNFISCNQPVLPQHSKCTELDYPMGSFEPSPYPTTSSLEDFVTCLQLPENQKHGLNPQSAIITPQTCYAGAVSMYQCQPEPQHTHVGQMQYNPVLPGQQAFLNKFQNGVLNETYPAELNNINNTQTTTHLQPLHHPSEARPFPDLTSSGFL
Procedure, shortened: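 HepG2, transient MRTU (cis) transfection, 24 h exposure. RNA → cDNA → PCR → 6-FAM primer extension → HpaI 2 h 37 C → CE. Fit: bidirectional, DMSO baseline.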

[4] = ATG_AP_1_CIS: Attagene CIS-FACTORIAL HepG2 Assay for human Activator Protein 1 (AP-1) (AID 2282931); details: HepG2 Attagene cis-factorial AP-1 reporter mRNA; actives raise or lower the signal
Procedure, shortened: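 Bidirectional concentration-response fitting against DMSO controls. Underlying signal: reporter mRNA from cis-promoter constructs in transiently transfected HepG2, measured after 24 h by RT-PCR and capillary electrophoresis.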

[5] = ATG_AP_2_CIS: Attagene CIS-FACTORIAL HepG2 Assay for human Activator Protein 2 (AP-2) (AID 2282932); details: HepG2 AP-2 cis-reporter, Attagene transcription factor profiling; actives raise or lower the signal
Procedure, shortened: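 Transiently transfected HepG2 cells are exposed to chemical for 24 h. Reporter transcripts are then measured as fluorescence following RT-PCR and capillary separation, and gain- or loss-of-signal is fitted relative to DMSO.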

[6] = ATG_BRE_CIS: Attagene CIS-FACTORIAL HepG2 Assay for human Bone Morphogenetic Protein (BMP) Response Element (BRE) (AID 2282933); details: HepG2 BMP response element reporter, Attagene transcription factor profiling; actives raise or lower the signal
Procedure, shortened: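 Transient MRTU transfection of human HepG2 liver cells; 24 h compound treatment; total RNA isolated, reverse-transcribed, PCR-amplified, 6-FAM labelled, HpaI-cut, capillary electrophoresis. DMSO = negative control/baseline, bidirectional fit.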

[7] = target: Retinoic acid receptor alpha (Homo sapiens) (UniProt P10276); assay: ATG_DR5_RAR_CIS: Attagene CIS-FACTORIAL HepG2 Assay for human Retinoic Acid Receptor Alpha (RARE), DR5 submotif (AID 2282934); details: HepG2 Attagene cis-factorial RARE DR5 reporter, mRNA; actives raise or lower the signal
Retinoic acid receptor alpha (Homo sapiens), sequence (P10276 whole entry, looked up): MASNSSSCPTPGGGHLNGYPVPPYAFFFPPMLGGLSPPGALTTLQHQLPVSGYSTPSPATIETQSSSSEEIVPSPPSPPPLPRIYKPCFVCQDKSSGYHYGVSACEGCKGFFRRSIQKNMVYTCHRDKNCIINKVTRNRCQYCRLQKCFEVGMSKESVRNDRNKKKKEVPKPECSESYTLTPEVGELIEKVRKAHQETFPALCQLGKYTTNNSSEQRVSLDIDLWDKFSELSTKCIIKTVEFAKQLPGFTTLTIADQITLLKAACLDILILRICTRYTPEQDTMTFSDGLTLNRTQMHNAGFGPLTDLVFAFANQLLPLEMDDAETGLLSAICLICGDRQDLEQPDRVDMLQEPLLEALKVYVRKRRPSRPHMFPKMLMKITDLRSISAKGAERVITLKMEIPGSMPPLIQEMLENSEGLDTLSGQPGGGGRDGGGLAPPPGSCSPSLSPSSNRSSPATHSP
Procedure, shortened: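 HepG2, transient cis-reporter transfection, 24 h exposure. mRNA readout: RT-PCR, FAM label, HpaI cut, capillary electrophoresis. DMSO baseline, gain/loss fitting.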

[8] = target: Transcription factor E2F1 (Homo sapiens) (UniProt Q01094); assay: ATG_E2F_CIS: Attagene CIS-FACTORIAL HepG2 Assay for human E2F Transcription Factor 1 (AID 2282935); details: HepG2 Attagene cis-reporter, E2F reporter RNA transcripts; actives raise or lower the signal
Transcription factor E2F1 (Homo sapiens), sequence (Q01094 whole entry, looked up): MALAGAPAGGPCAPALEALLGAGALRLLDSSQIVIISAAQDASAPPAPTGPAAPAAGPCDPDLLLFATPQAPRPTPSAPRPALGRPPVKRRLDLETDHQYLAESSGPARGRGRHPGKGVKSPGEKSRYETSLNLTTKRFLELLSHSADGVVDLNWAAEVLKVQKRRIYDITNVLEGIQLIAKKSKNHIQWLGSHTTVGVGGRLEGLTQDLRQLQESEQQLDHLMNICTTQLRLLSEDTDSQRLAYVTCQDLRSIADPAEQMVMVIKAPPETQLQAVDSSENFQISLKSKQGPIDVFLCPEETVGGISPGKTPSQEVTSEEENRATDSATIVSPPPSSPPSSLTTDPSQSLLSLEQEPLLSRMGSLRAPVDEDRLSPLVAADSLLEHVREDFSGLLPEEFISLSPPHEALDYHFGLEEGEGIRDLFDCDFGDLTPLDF
Procedure, shortened: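 Fluorescent RT-PCR products, digested with HpaI for 2 h at 37 C, are separated by capillary electrophoresis. Source RNA comes from transfected HepG2 cultures treated for 24 h.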

[9] = ATG_E_Box_CIS: Attagene CIS-FACTORIAL HepG2 Assay for human Enhancer Box (E-box) (AID 2282936); details: HepG2 E-box cis-reporter transcription, actives raise or lower the signal
Procedure, shortened: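 Fluorescent reporter fragments separated by capillary electrophoresis gave the signal; mRNA came from HepG2 cells transfected with cis-element reporters and treated 24 h. Curves fitted bidirectionally relative to DMSO controls.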

[10] = ATG_M_61_CIS: Attagene CIS-FACTORIAL HepG2 Assay for M61 Transcription Factor (Internal Marker) (AID 2282937); details: HepG2 Attagene CIS-FACTORIAL M61 internal marker reporter; actives raise or lower the signal
Procedure, shortened: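 Fluorescence from labelled cDNA fragments, separated by capillary electrophoresis, quantifies reporter induction. HepG2 cells bearing transiently transfected cis-promoter MRTUs were incubated with test chemical for 24 h; DMSO defined baseline for gain/loss fitting.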

[11] = ATG_EGR_CIS: Attagene CIS-FACTORIAL HepG2 Assay for human Early Growth Response 1 (EGR1) (AID 2282938); details: HepG2 Attagene CIS-FACTORIAL EGR reporter mRNA; actives raise or lower the signal
Procedure, shortened: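 Cell-based multiplex transcription assay: HepG2 carrying transfected cis-element reporter units, 24 h chemical treatment. Fluorescence from capillary electrophoresis of RT-PCR products gives mRNA levels; fitting is bidirectional relative to DMSO.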

[12] = ATG_M_19_CIS: Attagene CIS-FACTORIAL HepG2 Assay for M19 Transcription Factor (Internal Marker) (AID 2282939); details: HepG2 Attagene CIS-FACTORIAL M19 internal marker reporter; actives raise or lower the signal
Procedure, shortened: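 Transfect HepG2 with MRTU reporter library → dose chemical, 24 h → isolate total RNA, reverse-transcribe with oligo(dT) → PCR, 6-FAM label, HpaI cut (2 h, 37 C) → capillary electrophoresis. Bidirectional fit vs DMSO.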

[13] = ATG_Ets_CIS: Attagene CIS-FACTORIAL HepG2 Assay for human Erythroblast Transformation Specific (ETS) (AID 2282941); details: HepG2 ETS cis-reporter transcription, actives raise or lower the signal
Procedure, shortened: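 Cis-regulated reporter mRNA induction in HepG2 (transient transfection), 24 h exposure, RT-PCR plus capillary electrophoresis detection; DMSO serves as negative control and baseline.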

[14] = target: Hepatocyte nuclear factor 3-beta (Homo sapiens) (UniProt Q9Y261); assay: ATG_FoxA2_CIS: Attagene CIS-FACTORIAL HepG2 Assay for human Forkhead box A2 (FOXA2) (AID 2282942); details: HepG2 cis-reporter transcription factor activity, 24 h; actives raise or lower the signal
Hepatocyte nuclear factor 3-beta (Homo sapiens), sequence (Q9Y261 whole entry, looked up): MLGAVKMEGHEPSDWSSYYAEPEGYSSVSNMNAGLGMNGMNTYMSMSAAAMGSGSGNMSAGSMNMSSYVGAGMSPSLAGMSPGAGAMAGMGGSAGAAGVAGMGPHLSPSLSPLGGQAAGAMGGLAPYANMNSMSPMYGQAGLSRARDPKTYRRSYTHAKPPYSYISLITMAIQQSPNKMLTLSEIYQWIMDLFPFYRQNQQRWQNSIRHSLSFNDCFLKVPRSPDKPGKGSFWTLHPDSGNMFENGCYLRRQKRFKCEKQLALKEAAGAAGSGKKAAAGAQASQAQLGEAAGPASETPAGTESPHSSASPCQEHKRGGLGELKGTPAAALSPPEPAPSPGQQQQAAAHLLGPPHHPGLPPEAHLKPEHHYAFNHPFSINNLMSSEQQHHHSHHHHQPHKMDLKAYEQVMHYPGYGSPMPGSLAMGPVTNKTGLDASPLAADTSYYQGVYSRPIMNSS
Procedure, shortened: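 In transiently transfected human HepG2 cells, promoter-driven reporter mRNA levels after 24 h chemical exposure are determined via RT-PCR with capillary electrophoresis. DMSO serves as baseline for bidirectional fitting.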

[15] = ATG_FoxO_CIS: Attagene CIS-FACTORIAL HepG2 Assay for human Forkhead box O (FoxO) (AID 2282943); details: HepG2 Attagene cis-reporter, FoxO element, mRNA; actives raise or lower the signal
Procedure, shortened: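 Human hepatoma HepG2 cells carry transiently introduced reporter transcription units controlled by cis promoter elements. Chemical treatment lasted 24 h, and mRNA signal was compared with DMSO.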

[16] = ATG_GATA_CIS: Attagene CIS-FACTORIAL HepG2 Assay for human GATA Binding Protein (AID 2282944); details: HepG2 GATA cis-element reporter, Attagene multiplex mRNA; actives raise or lower the signal
Procedure, shortened: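 Transient MRTU transfection, HepG2, 24 h compound exposure. Total RNA → oligo(dT) RT → PCR → 6-FAM primer extension → HpaI cut → CE. Bidirectional fit vs DMSO.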

[17] = ATG_GLI_CIS: Attagene CIS-FACTORIAL HepG2 Assay for human Zinc Finger Protein GLI1 (AID 2282945); details: HepG2, Attagene cis-factorial reporter mRNA, GLI element; actives raise or lower the signal
Procedure, shortened: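 Bidirectional curve fits relative to DMSO, using reporter mRNA levels from RT-PCR plus capillary electrophoresis. Cells were HepG2 transiently carrying cis-regulated reporter constructs, harvested 24 h after dosing.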

[18] = target: Bile acid receptor (Homo sapiens) (UniProt Q96RI1); assay: ATG_IR1_CIS: Attagene CIS-FACTORIAL HepG2 Assay for human Nuclear Receptor Subfamily 1 Group H Member 4 (NR1H4), IR1 submotif (AID 2282946); details: IR1 reporter transcription, actives raise or lower the signal
Bile acid receptor (Homo sapiens), sequence (Q96RI1 whole entry, looked up): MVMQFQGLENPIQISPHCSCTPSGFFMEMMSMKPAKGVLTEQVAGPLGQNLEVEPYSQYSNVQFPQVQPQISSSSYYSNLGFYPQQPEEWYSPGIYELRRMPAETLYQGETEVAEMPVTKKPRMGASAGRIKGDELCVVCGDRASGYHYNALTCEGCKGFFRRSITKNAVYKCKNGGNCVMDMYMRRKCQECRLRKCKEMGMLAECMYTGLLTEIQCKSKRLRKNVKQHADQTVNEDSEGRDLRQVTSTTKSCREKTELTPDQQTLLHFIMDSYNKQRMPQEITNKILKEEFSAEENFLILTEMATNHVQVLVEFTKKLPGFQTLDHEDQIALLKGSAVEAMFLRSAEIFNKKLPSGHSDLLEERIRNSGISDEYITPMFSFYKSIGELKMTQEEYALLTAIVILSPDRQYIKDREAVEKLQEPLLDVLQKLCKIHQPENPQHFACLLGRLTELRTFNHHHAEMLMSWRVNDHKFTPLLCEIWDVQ
Procedure, shortened: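 HepG2 cells transiently transfected with multiplexed cis-element reporter units read endogenous transcription factor activity. After 24 h compound exposure, reporter mRNA was quantified by RT-PCR, fluorescent labelling, HpaI digestion and capillary electrophoresis; bidirectional fitting versus DMSO baseline.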

[19] = ATG_GRE_CIS: Attagene CIS-FACTORIAL HepG2 Assay for human Glucocorticoid Response Elements (GRE) (AID 2282947); details: HepG2 GRE cis-reporter, Attagene multiplex mRNA; actives raise or lower the signal
Procedure, shortened: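 Multiplexed cis-reporter mRNA induction, HepG2, 24 h post-dose. RT-PCR, FAM-labelled, HpaI-digested amplicons by CE. Bidirectional fit vs DMSO.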

[20] = ATG_ERE_CIS: Attagene CIS-FACTORIAL HepG2 Assay for Estrogen Response Element (ERE) (AID 2282940); details: HepG2 ERE cis-reporter, Attagene RNA transcript; actives raise or lower the signal
Procedure, shortened: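 Transient MRTU transfection of human HepG2; cis-element promoters; 24 h dosing; total RNA → RT (oligo dT) → PCR → 6-FAM primer extension → HpaI digest → CE fluorescence. Bidirectional fit, DMSO baseline.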

Measured: AC50

O=C1C[C@@H]2OCC=C3CN4CC[C@]56c7ccccc7N1[C@H]5[C@H]2[C@H]3C[C@H]46
not listed: [18] | [19] | [20]
inactive: all other assays above

COCCl
not listed: [19] | [20]
inactive: all other assays above

CCOP(=S)(OCC)O/N=C(\C#N)c1ccccc1
active: [2] 27.7 µM | [3] 0.657 µM | [4] 42.3 µM | [6] 31.6 µM
not listed: [20]
inactive: all other assays above

CC(F)(F)CC(F)(F)F
not listed: [15]
inactive: all other assays above

CCCCOP(=O)(CCCC)OCCCC
not listed: [19] | [20]
inactive: all other assays above

COC(=O)Nc1cccc(OC(=O)Nc2cccc(C)c2)c1
not listed: [20]
inactive: all other assays above

O=C(O)c1cc(I)cc(I)c1I
active: [3] 40.8 µM | [20] 27.8 µM
not listed: [15]
inactive: all other assays above
